Assay [1] is described as follows: Quantitative high throughput screen for delayed death inhibitors of the malarial parasite plastid, 48 hour incubation (AID 488752). Further: nearly all actives have a fitted effect of over 65% in size. Put shortly:
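One-generation (48 h) growth assay: a decrease in luciferase signal from an integrated reporter in P. falciparum-infected red cells (0.1% parasitemia, 2% hematocrit) after compound exposure at 37 C indicates parasite inhibition.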

Assay [2] deals with M-phase phosphoprotein 8 (Homo sapiens) (UniProt Q99549). The assay is described as follows: qHTS Validation Assay for Inhibitors for MPP8 Chromodomain Interactions with Methylated Histone Tails (AID 488949). Further: nearly all actives have a fitted effect of over 55% in size. Further: potency means the concentration at half of the fitted maximal effect. Put shortly:
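AlphaScreen proximity signal from streptavidin donor and Ni-chelate acceptor beads (10 ug/mL each) reported binding of MPP8 to trimethyl-K9 H3(1-18) peptide, both at 50 nM. The complex formed 30 min before a 30 min compound exposure at room temperature, in PBS pH 7.4.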
(In general: qHTS replaces the single test concentration by a dilution series.)

Assay [3] concerns the target Chromobox protein homolog 1 (Homo sapiens) (UniProt P83916). The assay is described as follows: qHTS Validation Assay for Inhibitors of HP1-beta Chromodomain Interactions with Methylated Histone Tails (AID 488953). Further: nearly all actives have a fitted effect of over 50% in size. Further: potency means the concentration at half of the fitted maximal effect. Put shortly:
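AlphaScreen proximity signal from streptavidin donor and nickel chelate acceptor beads (final 10 ug/mL) after 30 min dark incubation. Compounds had 30 min at room temperature with preformed complex of 50 nM HP1-beta and 50 nM b-H3(1-18)K9me3 in PBS pH 7.4 with 0.01% Tween-20.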

Assay [4] addresses Methanococcus maripaludis chaperonin (MmCpn) (UniProt Q6LX38). The assay is described as follows: High-Throughput Screening for Modulators of Cytosolic Chaperonin Activity: MmCpn Primary Screen (AID 488978).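 Further: 50 nM MmCpn enzyme hydrolysing 30 µM ATP at 37 °C.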 The method in brief:
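ATPase activity of 50 nM MmCpn was assayed with 30 uM ATP, 10 minutes at 37C, after a 5 min compound preincubation at room temperature. ADP production was read as HTRF emission at 590 and 665 nm.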

Assay [5] addresses Transient receptor potential cation channel subfamily V member 1 (Homo sapiens) (UniProt Q8NER1). The assay is described as follows: HTS Assay for Compounds that Act as Enhancers of the Vanilloid Receptor 1 (AID 488979). Put shortly: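 TRPV1-expressing cells loaded with Fluo-8 calcium dye; compounds added and calcium influx read kinetically for 3 min (agonist phase), then capsaicin at EC20 added and read 2 min more for enhancement. Fluorescence ex 480/em 520 nm.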

For assay [6], the target named is Thyrotropin receptor (Homo sapiens) (UniProt P16473). The assay is described as follows: qHTS Assay for Antagonists of the Thyroid Stimulating Hormone Receptor (AID 488980). Further: series mostly up to about 58 µM. The method in brief: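 Inhibition of cAMP raised by EC80 TSH (4 nM final) was read by HTRF, with lysate cAMP competing against cAMP-d2 for cryptate antibody after 30 min at room temperature. The cells were transfected HEK293 held in phosphodiesterase inhibitor RO 20-1724 at 70 uM.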

Assay [7] concerns the target Thioredoxin reductase 1, cytoplasmic (Rattus norvegicus) (UniProt O89049). As to the kind of experiment: qHTS Assay for Substrates of Mammalian Selenoprotein Thioredoxin Reductase 1 (TrxR1) (AID 488772).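 Further: series mostly up to about 57 µM; a drop in NADPH fluorescence below the no-compound background marks a TrxR1 substrate.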 Put shortly: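 In this dual-purpose format, potential substrates are identified from the first fluorescence read after selenite addition, not from the 8-minute delta. Rat enzyme is preincubated with NADPH and then with compound at ~22 deg C.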

Assay [8] shares this target. As to the kind of experiment: qHTS Assay for Inhibitors of Mammalian Selenoprotein Thioredoxin Reductase 1 (TrxR1) (AID 488773).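 Further: drop in NADPH fluorescence over an 8 min run after selenite addition; series mostly up to about 57 µM; nearly all actives have a fitted effect of over 40% in size.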 To be noted: Potency: inhibition. Put shortly: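 Inhibition is scored from the loss of NADPH fluorescence between first and last reads of an 8-min kinetic run. Selenite (400 uM) was the substrate, added after 15 min compound preincubation at room temperature.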

Assay [9] has as its target Flap endonuclease 1 (Homo sapiens) (UniProt P39748). As to the kind of experiment: qHTS Validation Assay for the Inhibitors of Human Flap endonuclease 1 (FEN1) (AID 488816). The method in brief:
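Steps: add FEN1 (10 nM reagent) or buffer only; pin compounds; hold 15 min at room temperature; start with substrate, 50 nM final; read at 0 and 15 min; correct, normalize and fit a four-parameter Hill curve.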

Data on 21 compounds can be found in PubChem BioAssay (NCATS).

SMILES strings stand for the structures. Results filed as inconclusive are left out. More than one record can exist for a structure, and the calls need not agree. The source made the active and inactive calls. The call rests on the fitted dose curve; in most records, active means well fitted curve in the direction sought with a large enough effect; inconclusive means small, poorly fitted or top-dose-only effect, or another doubt; inactive means no such curve, though single readings can be large; an effect the other way counts as inactive or inconclusive.

Sequence of Chromobox protein homolog 1 (Homo sapiens) (P83916 whole entry, looked up): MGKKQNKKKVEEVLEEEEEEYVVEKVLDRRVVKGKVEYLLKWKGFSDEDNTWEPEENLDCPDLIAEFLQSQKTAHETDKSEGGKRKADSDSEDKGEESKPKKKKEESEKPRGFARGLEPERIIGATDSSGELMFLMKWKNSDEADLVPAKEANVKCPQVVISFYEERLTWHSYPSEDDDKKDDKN
Sequence of M-phase phosphoprotein 8 (Homo sapiens) (Q99549 whole entry, looked up): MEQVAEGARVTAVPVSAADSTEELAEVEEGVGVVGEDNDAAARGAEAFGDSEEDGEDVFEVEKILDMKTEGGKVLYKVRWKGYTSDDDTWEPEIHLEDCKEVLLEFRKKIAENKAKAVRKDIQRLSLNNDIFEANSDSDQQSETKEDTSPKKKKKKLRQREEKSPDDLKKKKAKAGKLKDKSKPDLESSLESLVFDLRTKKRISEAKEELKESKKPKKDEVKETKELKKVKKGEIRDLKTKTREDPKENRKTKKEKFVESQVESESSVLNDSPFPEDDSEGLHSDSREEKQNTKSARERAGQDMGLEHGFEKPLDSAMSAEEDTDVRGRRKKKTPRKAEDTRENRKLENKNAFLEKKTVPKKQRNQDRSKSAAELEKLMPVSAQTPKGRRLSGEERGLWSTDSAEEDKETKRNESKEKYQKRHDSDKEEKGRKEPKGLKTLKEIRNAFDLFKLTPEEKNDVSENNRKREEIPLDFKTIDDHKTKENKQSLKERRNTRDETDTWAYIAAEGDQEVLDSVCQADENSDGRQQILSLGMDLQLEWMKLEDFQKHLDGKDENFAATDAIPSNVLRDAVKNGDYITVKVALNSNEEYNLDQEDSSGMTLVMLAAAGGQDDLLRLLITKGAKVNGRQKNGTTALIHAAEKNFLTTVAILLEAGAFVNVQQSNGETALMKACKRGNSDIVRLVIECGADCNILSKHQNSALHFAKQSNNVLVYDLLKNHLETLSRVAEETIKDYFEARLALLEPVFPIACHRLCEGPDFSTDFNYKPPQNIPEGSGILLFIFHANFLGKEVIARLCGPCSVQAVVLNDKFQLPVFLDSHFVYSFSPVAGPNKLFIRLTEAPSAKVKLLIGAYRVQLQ
Sequence of Flap endonuclease 1 (Homo sapiens) (P39748 whole entry, looked up): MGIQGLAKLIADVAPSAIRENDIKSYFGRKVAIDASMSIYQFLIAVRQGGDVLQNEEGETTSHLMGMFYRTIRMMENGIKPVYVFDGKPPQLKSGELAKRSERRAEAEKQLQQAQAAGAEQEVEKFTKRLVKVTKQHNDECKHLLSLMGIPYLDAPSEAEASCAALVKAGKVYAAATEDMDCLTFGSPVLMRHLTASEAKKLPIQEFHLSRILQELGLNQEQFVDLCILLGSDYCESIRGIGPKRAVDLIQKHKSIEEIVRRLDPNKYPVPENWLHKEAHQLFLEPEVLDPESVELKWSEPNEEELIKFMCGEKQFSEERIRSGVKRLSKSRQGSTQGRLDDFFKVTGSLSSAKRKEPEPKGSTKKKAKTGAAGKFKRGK
Sequence of Transient receptor potential cation channel subfamily V member 1 (Homo sapiens) (Q8NER1 whole entry, looked up): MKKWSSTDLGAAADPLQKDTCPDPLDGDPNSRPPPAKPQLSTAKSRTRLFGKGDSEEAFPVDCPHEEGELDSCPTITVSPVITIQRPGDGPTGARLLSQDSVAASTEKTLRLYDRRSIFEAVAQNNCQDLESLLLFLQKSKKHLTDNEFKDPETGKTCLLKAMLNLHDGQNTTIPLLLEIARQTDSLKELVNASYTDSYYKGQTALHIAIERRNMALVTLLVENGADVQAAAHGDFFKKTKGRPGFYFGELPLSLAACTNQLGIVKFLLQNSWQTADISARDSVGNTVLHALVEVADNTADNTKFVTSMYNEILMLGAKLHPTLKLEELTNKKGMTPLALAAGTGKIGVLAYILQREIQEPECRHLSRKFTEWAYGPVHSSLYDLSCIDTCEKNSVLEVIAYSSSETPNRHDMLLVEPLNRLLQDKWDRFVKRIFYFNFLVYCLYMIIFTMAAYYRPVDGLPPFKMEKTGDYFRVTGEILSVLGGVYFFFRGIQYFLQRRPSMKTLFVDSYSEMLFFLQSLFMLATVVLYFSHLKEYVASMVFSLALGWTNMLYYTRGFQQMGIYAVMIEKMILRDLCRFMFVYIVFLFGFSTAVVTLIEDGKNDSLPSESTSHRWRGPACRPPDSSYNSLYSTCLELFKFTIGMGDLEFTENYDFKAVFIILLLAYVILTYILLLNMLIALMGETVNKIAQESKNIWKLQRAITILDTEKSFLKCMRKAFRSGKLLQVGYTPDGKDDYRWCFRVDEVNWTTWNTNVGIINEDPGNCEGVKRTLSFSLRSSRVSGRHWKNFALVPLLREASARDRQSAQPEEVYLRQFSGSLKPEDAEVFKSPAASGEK
Sequence of Thyrotropin receptor (Homo sapiens) (P16473 whole entry, looked up): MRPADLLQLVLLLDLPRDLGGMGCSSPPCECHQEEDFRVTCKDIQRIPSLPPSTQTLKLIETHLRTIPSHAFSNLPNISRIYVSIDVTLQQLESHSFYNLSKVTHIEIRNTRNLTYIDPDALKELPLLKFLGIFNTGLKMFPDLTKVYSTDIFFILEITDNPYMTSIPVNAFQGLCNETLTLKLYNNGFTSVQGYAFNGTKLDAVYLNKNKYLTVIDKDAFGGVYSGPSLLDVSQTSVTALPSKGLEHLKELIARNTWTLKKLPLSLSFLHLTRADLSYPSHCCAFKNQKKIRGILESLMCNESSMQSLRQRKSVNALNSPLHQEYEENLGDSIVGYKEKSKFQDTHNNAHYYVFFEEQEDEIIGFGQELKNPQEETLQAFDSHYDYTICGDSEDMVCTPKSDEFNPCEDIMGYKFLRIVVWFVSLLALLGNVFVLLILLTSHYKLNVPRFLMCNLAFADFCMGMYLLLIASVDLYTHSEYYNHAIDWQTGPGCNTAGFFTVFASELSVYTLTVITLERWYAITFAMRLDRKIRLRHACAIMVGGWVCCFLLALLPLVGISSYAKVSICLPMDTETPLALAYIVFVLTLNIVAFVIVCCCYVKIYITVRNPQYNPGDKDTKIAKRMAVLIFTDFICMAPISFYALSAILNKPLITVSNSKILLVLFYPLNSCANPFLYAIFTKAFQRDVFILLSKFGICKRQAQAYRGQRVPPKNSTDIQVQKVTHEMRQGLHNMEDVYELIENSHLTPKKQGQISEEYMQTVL
Sequence of Methanococcus maripaludis chaperonin (MmCpn) (Q6LX38 1-543): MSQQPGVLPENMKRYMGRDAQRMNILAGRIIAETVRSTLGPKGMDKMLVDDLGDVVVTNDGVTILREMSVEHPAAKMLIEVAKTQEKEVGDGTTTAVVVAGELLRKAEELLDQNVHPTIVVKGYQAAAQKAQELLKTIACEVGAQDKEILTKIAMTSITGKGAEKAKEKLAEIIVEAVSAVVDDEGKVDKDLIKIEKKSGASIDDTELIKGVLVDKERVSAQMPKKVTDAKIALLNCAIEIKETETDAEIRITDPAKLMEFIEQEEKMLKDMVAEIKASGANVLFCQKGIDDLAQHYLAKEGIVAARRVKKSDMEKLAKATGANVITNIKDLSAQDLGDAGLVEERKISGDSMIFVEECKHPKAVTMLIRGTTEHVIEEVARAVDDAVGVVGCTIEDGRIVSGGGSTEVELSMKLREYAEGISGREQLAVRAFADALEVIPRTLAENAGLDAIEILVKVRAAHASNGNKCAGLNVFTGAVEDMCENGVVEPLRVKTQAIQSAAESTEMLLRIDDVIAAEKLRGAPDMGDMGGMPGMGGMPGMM
Sequence of Thioredoxin reductase 1, cytoplasmic (Rattus norvegicus) (O89049 whole entry, looked up): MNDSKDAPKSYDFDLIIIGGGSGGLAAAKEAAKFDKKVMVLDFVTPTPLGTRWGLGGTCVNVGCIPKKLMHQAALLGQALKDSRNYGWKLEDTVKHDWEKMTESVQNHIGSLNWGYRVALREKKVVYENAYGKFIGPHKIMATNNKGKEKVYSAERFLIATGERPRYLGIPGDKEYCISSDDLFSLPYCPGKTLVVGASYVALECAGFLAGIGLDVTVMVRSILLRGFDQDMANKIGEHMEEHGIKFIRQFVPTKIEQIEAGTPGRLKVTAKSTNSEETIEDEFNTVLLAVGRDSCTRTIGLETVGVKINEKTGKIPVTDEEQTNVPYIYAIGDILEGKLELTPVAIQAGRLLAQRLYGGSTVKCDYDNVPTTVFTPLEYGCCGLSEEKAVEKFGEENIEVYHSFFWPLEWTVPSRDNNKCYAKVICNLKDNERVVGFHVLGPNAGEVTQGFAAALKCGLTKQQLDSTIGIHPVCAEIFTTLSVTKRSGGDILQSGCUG

With `CCn1nc(C(=O)O)c(=O)c2cc3c(cc21)OCO3`, the Potency entry in [1], in assay [2] and in assay [3] was “inactive” in each case. The compound was classed as inactive in assay [4], in [5] and in [6].

As to `C[C@@H](O)[C@H]1C(=O)N2C(C(=O)O)=C(SCCN=CN)C[C@H]12`, the compound was classed as inactive in assay [7] and in [4]. Besides, the Potency result in assay [8], in assay [9], in assay [2] and in [3] was “inactive” throughout.

For the compound `Cc1cccc(C)c1NC(=O)C(C)N` (stereo not drawn), the compound was classed as inactive in assay [7] and in assay [4]. Besides, the Potency result in [8], in assay [9], in assay [2] and in [3] was “inactive” each time.

For the compound `OC(CCN1CCCCC1)(c1ccccc1)C1CCCCC1` (stereo not drawn), the compound was classed as inactive in [7], in [4], in assay [5] and in assay [6]. Besides, the Potency result in [8], in assay [9], in assay [2] and in assay [3] was “inactive” each time.

For the compound `NC(=O)c1cn(Cc2c(F)cccc2F)nn1`, the Potency result in assay [8], in assay [9] and in [2] was “inactive” throughout. Moreover, the Potency in assay [3] was 0.006 µM (active). Moreover, the outcome in assay [4] was inactive.

Turning to `CCN(CC)CCCN(c1ccccc1)C1Cc2ccccc2C1`, the compound was classed as inactive in [7] and in assay [4]. Also, the Potency result in assay [8], in assay [9], in [2] and in assay [3] was “inactive” each time.

For the compound `CN(C)C/C=C(/c1ccc(Br)cc1)c1cccnc1`, the Potency result in assay [8], in assay [9] and in assay [2] was “inactive” each time. Further, the compound was classed as inactive in assay [4] and in assay [6].

As to `CCOC(=O)C1=C(C)NC(C)=C(C(=O)OC)C1c1cccc(Cl)c1Cl` (stereo not drawn), the compound was called inactive in assay [7], in [4], in [5] and in assay [6]. Besides, the Potency entry in assay [8], in assay [2] and in assay [3] was “inactive” throughout.

For `CC(C)(C)c1ccc(C(=O)CCCN2CCC(OC(c3ccccc3)c3ccccc3)CC2)cc1`, the result in assay [7] and in [4] was inactive. For the same compound, the Potency entry in [8], in assay [9] and in [2] was “inactive” throughout.

With `O=C1NCN(c2ccccc2)C12CCN(CCCC(c1ccc(F)cc1)c1ccc(F)cc1)CC2`, the Potency result in [8] and in [9] was “inactive” throughout. The Potency was 14.1 µM (active) in assay [2] and 39.8 µM (active) in assay [3]. In addition, the outcome in assay [4] and in assay [5] was inactive.

Turning to `Cc1nc2sccn2c(=O)c1CCN1CCC(=C(c2ccc(F)cc2)c2ccc(F)cc2)CC1`, the call in assay [7], in assay [4] and in assay [5] was inactive. Besides, the Potency result in [8] and in assay [9] was “inactive” each time. Further, the Potency in assay [2] is 28.2 µM (active) and inactive; in [3], 44.7 µM (active).

As for `COCCOC(=O)C1=C(C)NC(C)=C(C(=O)OC(C)C)C1c1cccc([N+](=O)[O-])c1` (stereo not drawn), the Potency entry in assay [8], in [9] and in [2] was “inactive” in each case. Besides, the outcome in assay [4] and in assay [5] was inactive.

Consider `C[C@]12CC[C@@H]3c4ccc(O)cc4C[C@@H](CCCCCCCCCS(=O)CCCC(F)(F)C(F)(F)F)[C@H]3[C@@H]1CC[C@@H]2O` (stereo partly drawn), for which the Potency entry in assay [8], in assay [9], in assay [2] and in assay [3] was “inactive” each time. The outcome in assay [4] was inactive.

For the compound `CCCCCCCC/C=C\CCCCCCCC(=O)NCc1ccc(O)c(OC)c1`, the Potency result in [8], in assay [9], in assay [2] and in [3] was “inactive” in each case. The compound was called inactive in assay [4].

As to `CN(C)CCOC(=O)COc1ccc(Cl)cc1`, the Potency result in assay [8], in assay [9], in assay [2] and in assay [3] was “inactive” each time. Besides, the outcome in [4] and in [5] was inactive.

In the case of `CCC(=O)c1ccc2c(c1)N(CCCN(C)C)c1ccccc1S2`, the Potency result in assay [8], in assay [9] and in [2] was “inactive” throughout. The compound was called inactive in [4].

With `COCC(=O)O[C@]1(CCN(C)CCCc2nc3ccccc3[nH]2)CCc2cc(F)ccc2[C@@H]1C(C)C`, the call in assay [7], in [4] and in assay [6] was inactive. The Potency result in assay [8], in assay [9] and in assay [2] was “inactive” throughout.

On to `NC1=NCC2c3ccccc3Cc3ccccc3N12` (stereo not drawn), for which the compound was called inactive in assay [7] and in assay [4]. Also, the Potency result in [8], in [9], in [2] and in assay [3] was “inactive” in each case.

Regarding `COc1ccc2c(c1OC)C(=O)O[C@@H]2[C@H]1c2c(cc3c(c2OC)OCO3)CCN1C`, the compound was classed as inactive in assay [7] and in [4]. Also, the Potency entry in assay [8], in assay [9] and in assay [2] was “inactive” throughout.

Take `CN1C[C@H](C(=O)N[C@]2(C)O[C@@]3(O)[C@@H]4CCCN4C(=O)[C@H](Cc4ccccc4)N3C2=O)C[C@@H]2c3cccc4[nH]cc(c34)C[C@H]21`: the Potency entry in [8] and in [9] was “inactive” in each case. Also, the compound was called inactive in assay [4].

For `CCCN1C[C@H](CSC)C[C@@H]2c3cccc4[nH]cc(c34)C[C@H]21`, the Potency entry in assay [8], in assay [9] and in assay [2] was “inactive” each time. Also, the result in assay [4], in [5] and in assay [6] was inactive.
